Molecules are shown by their SMILES. This is part of a sample that, as a whole, favours compounds with a hit. Of some 83,000 tested, about 20% had one in any assay.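 A percent growth of 40 corresponds to 60% growth inhibition; 0 means no net growth; -100 means all cells died. Active threshold: below 10.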 The source made the active and inactive calls.

The first test has as its system HS 578T breast. Nature of the test: NCI-60 one-dose screen, 48 h (100 = growth as untreated, 0 = no growth, -100 = all killed). The note with it: 10 µM unless noted.
For `Cc1cc(NCCCNc2ccnc3cc(Cl)ccc23)nc(N2CCN(C)CC2)n1`, the growth is 91.9% (inactive).
For `CCCc1cc(=O)n2c(C(=O)Nc3ccccc3OC)c(C(=O)Nc3ccc(F)cc3)sc2n1`, the growth is 9.91% [30 µM] (active).
On the same count and under the same terms, then `N#Cc1cccc(/C=C(/C(=O)c2ccccc2)c2ccccc2)c1`, with 55.4% (inactive); and `CCC1(c2ccccc2)Oc2ccccc2-n2c(C#N)c3ccccc3c2C1=O` (centres undefined), with 105% (inactive).
As for `C/C(=N/N=C(N)N)c1ccc(N)cc1`, the growth was 73.3% (inactive).
Consider `CC(C)c1nc(N(C)S(C)(=O)=O)nc(-c2ccc(F)cc2)c1/C=C/[C@@H](O)C[C@@H](O)CC(=O)O`, for which the growth is 110% (inactive).
Same read-out and setting: then `COc1ccc(/C=C(\C#N)c2ccccc2)cc1`, with 85.7% (inactive).
Turning to `Fc1ccc([C@@H]2CCNC[C@H]2COc2ccc3c(c2)OCO3)cc1`, the growth was 82.8% (inactive).
For the molecule `COc1cc(/C=C/C(=O)c2c(-c3ccc(F)cc3)nc3sc(C)nn23)cc(OC)c1OC`, the growth is 50.1% (inactive).
`CCC(C)CC(CC)NCCN1CCN(C(CC)CC(C)CC)C1=S` (centres undefined): the growth is 67.2% (inactive).
`COc1cccc(-c2nnc(N)o2)c1`: the growth was 101% (inactive).
Same read-out and setting: the same measure for `CCCCSc1cc(C)nc(N)n1`: 92.3% (inactive); for `Cc1ccsc1/C=C/C1=NCCCN1C`: 115% (inactive); for `Nc1c2ccccc2nc2ccccc12` (tested in a mixture with another compound): 42.9% (inactive).
As to `COc1cc(/C=C/C(=O)c2c(-c3ccc(Cl)cc3)nc3sc(C)nn23)cc(OC)c1OC`, the growth was 109% (inactive).
As for `CCCCc1nc(Cl)c(CO)n1Cc1ccc(-c2ccccc2-c2nn[nH]n2)cc1`, the growth was 110% (inactive).
As to `CN(CCOc1ccc(CC2SC(=O)NC2=O)cc1)c1ccccn1` (centres undefined), the growth was 100% (inactive).
Regarding `N#Cc1c2ccccc2c2n1-c1ccccc1OC(c1ccccc1)C2=O` (centres undefined), the growth is 40.1% (inactive).
On to `Nc1nc(N)c([N+](=O)[O-])c(=O)[nH]1`, for which the growth is 100% (inactive).
On the same count and under the same terms, the same measure for `Cc1c(C(N)=O)sc2ncn(Cc3ccccc3)c(=O)c12`: 67.7% (inactive).
Consider `CC(=O)O[C@H]1C(=O)[C@@]2(C)C([C@H](OC(=O)c3ccccc3)[C@]3(O)C[C@H](OC(=O)[C@H](O)[C@@H](NC(=O)c4ccccc4)c4ccccc4)C(C)=C1C3(C)C)[C@]1(OC(C)=O)CO[C@@H]1C[C@@H]2O` (some centres undefined), for which the growth was 14.9% (inactive).
Take `CC1(C)OC(=O)C(=Cc2ccccc2Br)C(=O)O1`: the growth is 101% (inactive).
Turning to `COC1CC2CCC(C)C(O)(O2)C(=O)C(=O)N2CCCCC2C(=O)OC(C(C)CC2CCC(O)C(OC)C2)CC(=O)C(C)C=C(C)C(O)C(OC)C(=O)C(C)CC(C)/C=C/C=C/C=C1C` (centres undefined), the growth was 45.2% (inactive).
`COc1cc([C@@H]2c3cc4c(cc3C(O[C@@H]3O[C@@H]5CO[C@@H](c6cccs6)OC5[C@H](O)[C@H]3O)C3COC(=O)[C@@H]32)OCO4)cc(OC)c1O` (some centres undefined): the growth was -3.69% (active).
In the case of `Cn1c(=O)c2nc(SCc3ccccc3)n(C)c2n(C)c1=O`, the growth was 104% (inactive).
Take `O=c1cc(-c2cccnc2)oc2c1ccc1ccccc12`: the growth was 66.5% (inactive).
With `C/C(=N\N1CC(=O)NC1=O)c1ccc([N+](=O)[O-])o1`, the growth is 108% (inactive).
On the same count and under the same terms, then `NC(N)=N/N=C(/c1ccccc1)c1ccc(Cl)cc1`, with -22.5% (active); and `N#Cc1ccc(NC(=O)Nc2ccc(Oc3ccc(NC(=O)Nc4ccc(C#N)cc4)cc3)cc2)cc1`, with 38.9% (inactive).
As for `Cc1c(NCc2nnc3n(Cc4ccccc4)c(=O)c4c5c(sc4n23)CCCC5)c(=O)n(-c2ccccc2)n1C`, the growth is 90.7% (inactive).
Take `O=C(Nc1ccc(OCc2nnc(-c3ccccc3)o2)c(F)c1)Nc1ccc(Cl)c(C(F)(F)F)c1`: the growth is 35.6% (inactive).
`Cc1cc(N2CCOCC2)nc(N2CCOCC2)n1`: the growth is 95.4% (inactive).
Turning to `COc1cc2c(C#N)n3c(c2cc1OC)C(=O)C(c1ccccc1)Oc1ccccc1-3` (centres undefined), the growth is 73.5% (inactive).
Take `O=[N+]([O-])c1ccc(N/N=C\c2ccccc2[N+](=O)[O-])nc1`: the growth was 97.7% (inactive).
The same measure, in the same setting: then `CO[C@H]1CC(O[C@@H]2/C(C)=C/C[C@@H]3C[C@@H](C[C@]4(CC[C@H](C)[C@@H](C5CCCCC5)O4)O3)OC(=O)[C@@H]3C=C(C)/C(=N/O)[C@H]4OC/C(=C\C=C\[C@@H]2C)[C@]43O)O[C@@H](C)C1O` (some centres undefined), with -43.7% (active).
On the same count and under the same terms, the same measure for `COc1ccc(OC)c(NC(=O)c2cc3oc4ccccc4c3cc2O)c1`: 84.6% (inactive).
`C=C1CC[C@@H]2[C@](C)(COC(C)=O)[C@H](OC(C)=O)CC[C@@]2(C)[C@@H]1CC(Nc1ccc(S(=O)(=O)Nc2cc(C)on2)cc1)C1=CCOC1=O` (some centres undefined): the growth is 89.5% (inactive).

The next test relates to NCI/ADR-RES ovarian. The test is described as above. As to conditions: 10 µM unless noted.
As to `Cc1cc(NCCCNc2ccnc3cc(Cl)ccc23)nc(N2CCN(C)CC2)n1`, the growth is 107% (inactive).
Consider `CCCc1cc(=O)n2c(C(=O)Nc3ccccc3OC)c(C(=O)Nc3ccc(F)cc3)sc2n1`, for which the growth is 24.8% [30 µM] (inactive).
`N#Cc1cccc(/C=C(/C(=O)c2ccccc2)c2ccccc2)c1`: the growth was 40.1% (inactive).
For `CCC1(c2ccccc2)Oc2ccccc2-n2c(C#N)c3ccccc3c2C1=O` (centres undefined), the growth is 95.6% (inactive).
Take `C/C(=N/N=C(N)N)c1ccc(N)cc1`: the growth was 103% (inactive).
Regarding `CC(C)c1nc(N(C)S(C)(=O)=O)nc(-c2ccc(F)cc2)c1/C=C/[C@@H](O)C[C@@H](O)CC(=O)O`, the growth is 104% (inactive).
For `COc1ccc(/C=C(\C#N)c2ccccc2)cc1`, the growth is 78% (inactive).
With `Fc1ccc([C@@H]2CCNC[C@H]2COc2ccc3c(c2)OCO3)cc1`, the growth was 86.3% (inactive).
With `COc1cc(/C=C/C(=O)c2c(-c3ccc(F)cc3)nc3sc(C)nn23)cc(OC)c1OC`, the growth is 23.4% (inactive).
Consider `CCC(C)CC(CC)NCCN1CCN(C(CC)CC(C)CC)C1=S` (centres undefined), for which the growth was 56.4% (inactive).
Take `COc1cccc(-c2nnc(N)o2)c1`: the growth was 102% (inactive).
Still for that read-out and setting: then `CCCCSc1cc(C)nc(N)n1`, with 95% (inactive).
The same measure, in the same setting: then `Cc1ccsc1/C=C/C1=NCCCN1C`, with 107% (inactive); and `Nc1c2ccccc2nc2ccccc12` (tested in a mixture with another compound), with 19.4% (inactive); and `COc1cc(/C=C/C(=O)c2c(-c3ccc(Cl)cc3)nc3sc(C)nn23)cc(OC)c1OC`, with 59.8% (inactive).
As for `CCCCc1nc(Cl)c(CO)n1Cc1ccc(-c2ccccc2-c2nn[nH]n2)cc1`, the growth is 105% (inactive).
The same measure, in the same setting: then `CN(CCOc1ccc(CC2SC(=O)NC2=O)cc1)c1ccccn1` (centres undefined), with 101% (inactive); and `N#Cc1c2ccccc2c2n1-c1ccccc1OC(c1ccccc1)C2=O` (centres undefined), with 14% (inactive).
Turning to `Nc1nc(N)c([N+](=O)[O-])c(=O)[nH]1`, the growth was 101% (inactive).
For `Cc1c(C(N)=O)sc2ncn(Cc3ccccc3)c(=O)c12`, the growth was 105% (inactive).
Turning to `CC(=O)O[C@H]1C(=O)[C@@]2(C)C([C@H](OC(=O)c3ccccc3)[C@]3(O)C[C@H](OC(=O)[C@H](O)[C@@H](NC(=O)c4ccccc4)c4ccccc4)C(C)=C1C3(C)C)[C@]1(OC(C)=O)CO[C@@H]1C[C@@H]2O` (some centres undefined), the growth is 43.9% (inactive).
For the molecule `CC1(C)OC(=O)C(=Cc2ccccc2Br)C(=O)O1`, the growth was 106% (inactive).
`COC1CC2CCC(C)C(O)(O2)C(=O)C(=O)N2CCCCC2C(=O)OC(C(C)CC2CCC(O)C(OC)C2)CC(=O)C(C)C=C(C)C(O)C(OC)C(=O)C(C)CC(C)/C=C/C=C/C=C1C` (centres undefined): the growth is 49.1% (inactive).
With `COc1cc([C@@H]2c3cc4c(cc3C(O[C@@H]3O[C@@H]5CO[C@@H](c6cccs6)OC5[C@H](O)[C@H]3O)C3COC(=O)[C@@H]32)OCO4)cc(OC)c1O` (some centres undefined), the growth was 60.3% (inactive).
On to `Cn1c(=O)c2nc(SCc3ccccc3)n(C)c2n(C)c1=O`, for which the growth was 112% (inactive).
For `O=c1cc(-c2cccnc2)oc2c1ccc1ccccc12`, the growth is 75.3% (inactive).
On the same count and under the same terms, then `C/C(=N\N1CC(=O)NC1=O)c1ccc([N+](=O)[O-])o1`, with 93.7% (inactive).
For `NC(N)=N/N=C(/c1ccccc1)c1ccc(Cl)cc1`, the growth was 82.6% (inactive).
Turning to `N#Cc1ccc(NC(=O)Nc2ccc(Oc3ccc(NC(=O)Nc4ccc(C#N)cc4)cc3)cc2)cc1`, the growth is 48.9% (inactive).
For the molecule `Cc1c(NCc2nnc3n(Cc4ccccc4)c(=O)c4c5c(sc4n23)CCCC5)c(=O)n(-c2ccccc2)n1C`, the growth is 85.6% (inactive).
As to `O=C(Nc1ccc(OCc2nnc(-c3ccccc3)o2)c(F)c1)Nc1ccc(Cl)c(C(F)(F)F)c1`, the growth was 17.8% (inactive).
As to `Cc1cc(N2CCOCC2)nc(N2CCOCC2)n1`, the growth is 96.3% (inactive).
Consider `COc1cc2c(C#N)n3c(c2cc1OC)C(=O)C(c1ccccc1)Oc1ccccc1-3` (centres undefined), for which the growth is 21.5% (inactive).
For the molecule `O=[N+]([O-])c1ccc(N/N=C\c2ccccc2[N+](=O)[O-])nc1`, the growth is 108% (inactive).
`CO[C@H]1CC(O[C@@H]2/C(C)=C/C[C@@H]3C[C@@H](C[C@]4(CC[C@H](C)[C@@H](C5CCCCC5)O4)O3)OC(=O)[C@@H]3C=C(C)/C(=N/O)[C@H]4OC/C(=C\C=C\[C@@H]2C)[C@]43O)O[C@@H](C)C1O` (some centres undefined): the growth was -76.3% (active).
Take `COc1ccc(OC)c(NC(=O)c2cc3oc4ccccc4c3cc2O)c1`: the growth was 88.6% (inactive).
For the molecule `C=C1CC[C@@H]2[C@](C)(COC(C)=O)[C@H](OC(C)=O)CC[C@@]2(C)[C@@H]1CC(Nc1ccc(S(=O)(=O)Nc2cc(C)on2)cc1)C1=CCOC1=O` (some centres undefined), the growth was 31.6% (inactive).

These data come from PubChem BioAssay (NCI).
